Results reported in PubChem BioAssay AID488969 (Vanderbilt High Throughput Screening Facility, 2010).
Whole data set: some 110,000 compounds, median “z-score” near -0.1, cut for the highest 2% near 2. This is one part of a sample in which the highest values are shown more often than they occur. Activity calls are given as the source filed them.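 Rule for the calls: active = z-score in the third read window above 3 or below -3; inactive = the rest.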

biological target: Metabotropic glutamate receptor 8 (Rattus norvegicus) (UniProt P70579); assay: mGluR8 Gi/Go-coupled signaling modulation – cell-based, rat, thallium flux, HTS, primary screen (AID 488969); conditions: HEK293 rat mGluR8, GIRK (G protein-gated inwardly rectifying potassium channel) thallium flux, FluoZin2; at 10 µM; stronger effect = higher value; submaximal glutamate (EC20) added with thallium
Sequence (P70579 whole entry, looked up): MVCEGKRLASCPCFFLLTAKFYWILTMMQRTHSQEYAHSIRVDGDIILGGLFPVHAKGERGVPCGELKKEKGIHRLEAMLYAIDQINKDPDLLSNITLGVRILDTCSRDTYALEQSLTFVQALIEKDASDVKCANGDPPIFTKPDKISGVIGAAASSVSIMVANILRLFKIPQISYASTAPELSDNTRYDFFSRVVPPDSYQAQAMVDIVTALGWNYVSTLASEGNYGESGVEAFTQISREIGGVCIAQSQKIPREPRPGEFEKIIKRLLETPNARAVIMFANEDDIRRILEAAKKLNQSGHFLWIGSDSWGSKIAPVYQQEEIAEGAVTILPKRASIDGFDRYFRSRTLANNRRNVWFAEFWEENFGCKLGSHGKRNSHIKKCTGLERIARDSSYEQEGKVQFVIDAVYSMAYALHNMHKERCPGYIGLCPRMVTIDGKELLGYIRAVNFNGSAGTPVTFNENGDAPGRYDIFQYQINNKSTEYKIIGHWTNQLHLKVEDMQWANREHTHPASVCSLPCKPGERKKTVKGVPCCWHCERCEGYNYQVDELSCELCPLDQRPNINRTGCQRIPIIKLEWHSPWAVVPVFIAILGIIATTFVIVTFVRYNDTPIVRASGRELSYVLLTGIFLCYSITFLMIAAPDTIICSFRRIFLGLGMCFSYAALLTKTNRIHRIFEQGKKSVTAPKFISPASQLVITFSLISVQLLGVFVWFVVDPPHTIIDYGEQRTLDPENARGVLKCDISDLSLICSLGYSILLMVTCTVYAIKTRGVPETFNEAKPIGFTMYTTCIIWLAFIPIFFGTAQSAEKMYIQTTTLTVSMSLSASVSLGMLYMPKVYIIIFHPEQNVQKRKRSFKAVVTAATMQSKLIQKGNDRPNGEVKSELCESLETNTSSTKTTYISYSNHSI

| SMILES | z-score |
| --- | --- |
| N/C(=N\OC(=O)c1cccc(Br)c1)c1ccc(Br)cc1 | -0.325 |
| N#C/C(=C(/O)C(Cl)c1ccccc1)c1nc2ccccc2s1 (stereo not given) | -0.476 |
| COCCn1c(SCc2nc3sc(C(=O)OC)c(C)c3c(=O)[nH]2)nc2ccccc21 | 0.877 |
| COc1ccc(-c2nc(CS(=O)(=O)CC(=O)NCCc3cc(OC)ccc3OC)c(C)o2)cc1 | -0.299 |
| O=C(O)C1C2C=CC(C3CC23)C1C(=O)NCCc1ccccc1 (stereo not given) | 0.335 |
| O=C(c1ccccc1)C(Sc1ncn[nH]1)c1ccccc1 (stereo not given) | -0.672 |
| CCCc1cc(-c2n[nH]c(C(=O)OCC)c2-c2cscn2)c(O)cc1O | -0.373 |
| Cc1cccc(C)c1NC(=O)CSc1nc2ccccc2c(=O)[nH]1 | 0.493 |
| COc1ccc(C(=O)Nc2ccc(Oc3ncnc4sc(-c5ccccc5)cc34)cc2)cc1OC | 4.83 (active) |
| O=C(c1ccccc1[N+](=O)[O-])N1CCC(Cc2ccccc2)CC1 | -0.0322 |
| CCCCNC(=S)Nc1cccc2cnccc12 | -0.208 |
| CCC(=O)Nc1nnc(-c2ccco2)o1 | 2.14 |
| CCCCNC(=O)/C(C#N)=C/c1ccc(-c2ccc(S(=O)(=O)N3CCOCC3)cc2)o1 | 0.164 |
| Cn1c(=O)[nH]c(=O)c2c1nc(NCCCO)n2CCCc1ccccc1 | 0.0396 |
| Cc1cc(NC(=O)c2ccoc2C)no1 | -0.105 |
| Nc1[nH]n2c(=O)c3c(nc2c1N=Nc1ccc(Cl)cc1)CCCC3 | -1.09 |
| COc1ccc(C2CC(c3ccc(Cl)cc3)n3nc(N)nc3N2)cc1 (stereo not given) | 2.61 |
| Cc1ccc(-c2nc3ncccn3c2NC(=O)C2CC2)cc1 | 0.268 |
| CCOC(=O)Cn1c(=N)n(CCOc2cccc(C)c2)c2ccccc21 | 3.95 (active) |
| CCOC(=O)N1CCN(C(=O)CSc2ncccn2)CC1 | 0.107 |
| Cc1ccc(-c2nnc(SCC(=O)Nc3ccc4c(c3)OCCO4)n2N)cc1 | 14.1 (active) |
| CC(=O)Nc1ccc(NC(=O)c2ccc(Cn3cc(Cl)cn3)cc2)cc1 | -0.369 |
| COc1ccccc1CNC(=O)CSc1ccc(Br)cc1 | 0.558 |
| S=c1sc2c(N3CCN(Cc4ccccc4)CC3)ncnc2n1-c1ccccc1 | 0.467 |
| O=C(NNC(=O)c1cc(-c2ccccc2)n(-c2ccccc2)n1)c1cccc([N+](=O)[O-])c1 | 6.49 (active) |
| CCSc1nc2ccccc2c(=O)n1OCC(=O)OC | -0.148 |
| CCCNc1cc(C)c(C#N)c2nc3ccccc3n12 | -1.34 |
| CSc1ccccc1NC(=O)C1CC(c2ccccc2O)=NO1 (stereo not given) | -0.288 |
| COc1cc(CNCC(C)C)c(Br)cc1OCC(=O)NCc1ccccc1 | 0.232 |
| CN1C2=C(C#N)C(c3ccccc3)(C(F)(F)F)NC(=O)N2c2ccccc21 (stereo not given) | -0.282 |
